From PubChem BioAssay (NCATS)
Where “and” joins values, the source holds several entries; their conditions need not be identical. Equal entries are not always repeated. Results filed as inconclusive are left out. A call without a number means that no potency is given here. Calls of active or inactive are those of the source. Unless noted, the call rests on the fitted dose curve; in most records, active means well fitted curve in the direction sought with a large enough effect; inconclusive means small, poorly fitted or top-dose-only effect, or another doubt; inactive means no such curve, though single readings can be large; an effect the other way counts as inactive or inconclusive.

Columns and labels:
[1] = AP1 Signaling Pathway (AID 357; active means well fitted curve in either direction with a large enough effect, not every such curve was filed as active;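 further: ME-180 reporter cells stimulated with EGF at its EC50 level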); details: ME-180 AP-1-bla reporter, EGF-induced, beta-lactamase ratio, 5 h; at 38 µM (top of the series)
Summary of the method: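 Titration-series screen for positive or negative modulators of EC50 EGF-induced signaling in ME-180 cells carrying an AP-1-driven beta-lactamase reporter. After 5 hours at 37 degrees Celsius, CCF4 460nm/530nm emission ratio gave %Activity; AC50 values derived.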

[2] = molecular target: Cytochrome P450 1A2 (Homo sapiens) (UniProt P05177); assay: p450-cyp1a2 (AID 410; calls by dose curve)
Summary of the method: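 Human CYP1A2 (20nM) demethylated Luciferin-ME at its Km (100uM) in 100mM KPO4. After 10 min compound preincubation, NADPH regeneration ran the reaction 60 min at room temperature. Luciferin was read by luminescence, normalized to 57 uM furafylline.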

[3] = NFAT Signaling Pathway (AID 444; active means well fitted curve in either direction with a large enough effect, not every such curve was filed as active;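 further: carbachol stimulus at about its EC50 of 1 µM final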); details: Jurkat NFAT-bla M1, carbachol, beta-lactamase ratio, 5 h; at 38 µM (top of the series)
Summary of the method: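 Jurkat cells carrying an NFAT-driven β-lactamase reporter and co-transfected muscarinic M1 receptor were treated with compound plus carbachol (1 uM final, an EC50 level) for 5 h at 37 °C. CCF4 loading followed for 1 h at RT; 460/530 nm ratio gave %activity.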

[4] = Stat Signaling Pathway (AID 446; active means well fitted curve in either direction with a large enough effect, not every such curve was filed as active;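 further: ME-180 cervical cancer cells given 40 pM IL-6 alongside compound; SIE-controlled beta-lactamase reporter measured as 460/530 nm FRET emission ratio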); details: ME-180 SIE beta-lactamase reporter, IL-6 stimulated, 5 h; at 38 µM (top of the series)
Summary of the method: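 ME-180 SIE-bla cells; overnight plating; cpd + IL-6 40 pM, 5 h, 37 C; LiveBLAzer 2.5 h RT; 460/530 nm emission ratio. Normalized to 300 pM IL-6 and 125 nM JAK inhibitor controls.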

[5] = molecular target: Glucocorticoid receptor (Homo sapiens) (UniProt P04150); assay: GR-GFP Redistribution (AID 450;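 active means compounds whose dose series gives a full or clear partial fitted curve of increased nuclear translocation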; further: potency means the concentration at half of the fitted maximal effect); details: U2OS GR-GFP nuclear translocation, laser cytometry, 2 h
[6] = molecular target: Glucocorticoid receptor (Homo sapiens) (UniProt P04150); assay: GR-EFC Redistribution (AID 451; calls by dose curve; further: potency means the concentration at half of the fitted maximal effect); details: CHO-K1 GR-EFC translocation, beta-gal luminescence, 2 h
Summary of the method: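 CHO-K1 cells stably expressing nuclear-localized β-gal enzyme acceptor and GR fused C-terminally to the enzyme donor fragment; ligand-driven nuclear translocation restores β-gal by complementation. Compounds titrated up to 46 uM final, 2 h at 37 °C; luminescence read.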

[7] = molecular target: Mitogen-activated protein kinase 10 (Mus musculus) (UniProt Q61831); assay: JNK3 AlphaScreen Assay (AID 530; active means well fitted curve in either direction with a large enough effect, not every such curve was filed as active;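 further: kinase came from lysate of stimulated human HepG2 cells; signal reports phosphorylation of biotinylated GST-cJun 1-79 at Ser73 with 10 µM ATP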)
Summary of the method: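 JNK3 came from HepG2 lysates pre-activated with IL-1beta and TNF-alpha and phosphorylated biotinylated GST-cJun (1-79) at 10 uM ATP, pH 7.6, room temperature. Compounds were titrated. AlphaScreen signal used anti-phospho-cJun (Ser73) antibody.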

[8] = molecular target: 3',5'-cyclic-AMP phosphodiesterase 4B (Homo sapiens) (UniProt Q07343); assay: qHTS Assay for Inhibitors of PDE-IV (AID 607; active means well fitted activation curve with a large enough effect in the main read-out, with a control signal flat, not every such curve was filed as active)
Summary of the method: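 ACTOne HEK293 cells carry a modified cAMP-gated CNG channel and express endogenous PDE4; plated 1000 cells/well, compounds up to 22.9 uM final. Membrane-potential dye fluorescence (ex 535/em 590) was read; parental cells received 10 uM forskolin + 100 uM RO 20-1724.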

[9] = molecular target: Guanine nucleotide-binding protein G(i) subunit alpha-1 (Homo sapiens) (UniProt P63096); assay: qHTS Assay for Inhibitors of RGS12 GoLoco Motif Activity (Green Fluorophore) (AID 879);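 further: negative values mean loss of peptide binding seen as reduced polarization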
Summary of the method: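 Fluorescence polarization assay: 50 nM Gαi1 with 10 nM FITC-labeled RGS12 GoLoco peptide in 10 mM Tris pH 7.5, 150 mM NaCl, 0.1 mM GDP, 0.05% NP40, 10 min at room temperature with compound.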

[10] = molecular target: Cytochrome P450 2C9 (Homo sapiens) (UniProt P11712); assay: qHTS Assay for Inhibitors and Substrates of Cytochrome P450 2C9 (AID 883); further: nearly all actives have a fitted effect of over 60% in size
Summary of the method: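 Human CYP2C9 (10nM) hydroxylated Luciferin-H (100uM, at its KM) to luciferin in 25mM KPO4. Compound was preincubated 10 min at 37C, then NADPH regeneration started a 60 min reaction at 37C. Luminescence was read after detection reagent, normalized to 57uM sulphaphenazole.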

[11] = molecular target: Cytochrome P450 2D6 (Homo sapiens) (UniProt P10635); assay: qHTS Assay for Inhibitors and Substrates of Cytochrome P450 2D6 (AID 891);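 further: luciferin methyl ether substrate demethylated by CYP2D6 with NADPH regeneration; nearly all actives have a fitted effect of over 60% in size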
Summary of the method: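 Human CYP2D6 (5 nM) with 30 uM Luciferin-ME EGE (at Km) in 100 mM KPO4, compound preincubated 10 min, then NADPH regeneration system for 60 min at room temperature. Luciferin read by luminescence; normalized to 1.43 uM quinidine.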

[12] = molecular target: Cytochrome P450 2C19 (Homo sapiens) (UniProt P33261); assay: qHTS Assay for Inhibitors and Substrates of Cytochrome P450 2C19 (AID 899); further: nearly all actives have a fitted effect of over 60% in size
Summary of the method: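 Human CYP2C19 (5nM) with Luciferin-H EGE at 10uM (its KM) in 50mM KPO4 was preincubated with compound for 10 min at 37C. NADPH regeneration started a 60 min 37C reaction. Luciferin was read by luminescence, normalized to 57uM ketoconazole.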

[13] = Confirmation and Secondary Assay for Modulators of Hemoglobin Beta Chain Splicing at IVS2 654 locus (AID 910);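 further: per-well total GFP intensity by laser scanning cytometry after 2-day treatment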
Summary of the method: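 HeLa cells stably carrying EGFP interrupted by mutant beta-globin IVS2-654 intron (CMV-driven) were treated with compound for 2 days at 37C; corrected splicing was scored as total peak GFP intensity per well (488 nm excitation, 500-520 nm emission).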

[14] = qHTS Assay for Identification of Small Molecule Agonists for Thrombopoietin (TPO) Signaling Pathway (AID 917)
Summary of the method: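 Luminescence from a Glycoprotein IIb promoter–driven luciferase reporter served as read-out in murine Ba/F3 cells carrying the human TPO receptor. Cells, deprived of IL-3 overnight, received compounds with 26 pM TPO and were incubated 24 hrs at 37 C.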

[15] = Confirmation and Secondary Assay for Modulators of Hemoglobin Beta Chain Splicing at IVS2 705 locus (AID 930);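 further: HeLa cells stably expressing the EGFP-705 splicing reporter; GFP fluorescence per well restored by corrected splicing of the IVS2-705 intron in EGFP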
Summary of the method: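 Splice-correction reporter: EGFP cDNA split by beta-globin intron 2 bearing the 705 mutation, stably in HeLa. Compound incubation 2 days, 37C; fluorescent objects 5-250 µm summed per well.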

[16] = molecular target: Muscarinic acetylcholine receptor M1 (Rattus norvegicus) (UniProt P08482); assay: qHTS Assay for Antagonists of Acetylcholine Muscarinic M1 Receptor: Measurement of IP-One Response (AID 944); further: nearly all actives have a fitted effect of over 75% in size
Summary of the method: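 CHO cells expressing rat M1 receptor, recovered overnight, were pre-incubated 10 min with compound, then stimulated 30 min with carbachol at EC80 (200 nM) in LiCl-containing buffer, pH 7.4. IP1 accumulation was read by HTRF (620/665 nm).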

[17] = molecular target: Pyruvate kinase (Leishmania mexicana) (UniProt Q27686); assay: qHTS Validation Assay for Inhibitors of Leishmania Mexicana Pyruvate Kinase (AID 945)
Summary of the method: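 The enzyme is a highly purified E451W mutant of LmPYK used at 0.2 nM. It converts 0.5 mM PEP and 0.1 mM ADP over 1 h at room temperature; product ATP is quantified by luciferase luminescence relative to DMSO controls.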

[18] = molecular target: Pyruvate kinase PKM (Homo sapiens) (UniProt P14618); assay: qHTS Assay for Activators of Human Muscle Pyruvate Kinase (AID 954; active means well fitted curve in the direction sought with a large enough effect, not every such curve was filed as active)
Summary of the method: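 Luminescence from a luciferase ATP-detection/stop reagent reported PKM2 activity. Reactions contained 0.1 nM purified human enzyme, 0.5 mM PEP, 0.1 mM ADP and 7 mM MgCl2 at pH 7.2, run 1 h at RT.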

[19] = molecular target: Alpha-galactosidase A (Homo sapiens) (UniProt P06280); assay: Counterscreen for Glucocerebrosidase Inhibitors: qHTS Assay for Human alpha-Galactosidase at pH 4.5 (AID 992)
Summary of the method: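 Enzyme at 2 nM final was combined with compound (0.7 nM to 77 uM) and 80 uM 4-methylumbelliferyl alpha-D-galactopyranoside in 50 mM citric acid, 0.005% Tween-20, pH 4.5. After 20 min at room temperature, fluorescence was read (Ex 365/Em 440 nm); AC50 came from Hill fits.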

[20] = molecular target: alpha-glucosidase (Oryza sativa, rice) (UniProt Q653V4); assay: Counterscreen for Glucocerebrosidase Inhibitors: qHTS Assay for Rice alpha-Glucosidase at pH 5.0 (AID 997)
Summary of the method: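 Rice alpha-glucosidase (4 nM final) with 400 uM 4-methylumbelliferyl-alpha-D-glucopyranoside in citrate buffer pH 5.0, 20 min at room temperature, stopped at pH 10; fluorescence 365/440 nm, compounds 0.7 nM–77 uM, AC50 from Hill fits.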

[21] = Validation of Assay for Modulators of Lamin A Splicing (AID 1459; active means well fitted curve in the direction sought with a large enough effect in the signal ratio; the % refers to the signal ratio;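 further: cells exposed to compound for two days before reading; ratio rise marks activators and ratio drop marks inhibitors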)
Summary of the method: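 HeLa S3 lamin A-EGFP/DsRed2 stable clone, 600 cells/well, Opti-MEM 2% FBS; compounds by pin tool; 48 hrs, 37 °C/5% CO2; Acumen 488 nm scan, objects 10-100 um; GFP/RFP intensity ratio.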

[22] = qHTS Assay for Lipid Storage Modulators (AID 1519; calls by dose curve); details: Drosophila S3 cells, BODIPY lipid droplet/cell ratio, laser cytometry, cells loaded with oleic acid
Summary of the method: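 Cells seeded at 5,000 per well were treated with compounds over a concentration series and loaded with oleic acid (400 uM, as added). Lipid droplet fluorescence (488 nm excitation, 500-530 nm channel) was read by laser-scanning cytometry and normalized to 20 uM Triacsin C.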

Chain of Glucocorticoid receptor (Homo sapiens) (P04150 whole entry, looked up, the tested form may be a part): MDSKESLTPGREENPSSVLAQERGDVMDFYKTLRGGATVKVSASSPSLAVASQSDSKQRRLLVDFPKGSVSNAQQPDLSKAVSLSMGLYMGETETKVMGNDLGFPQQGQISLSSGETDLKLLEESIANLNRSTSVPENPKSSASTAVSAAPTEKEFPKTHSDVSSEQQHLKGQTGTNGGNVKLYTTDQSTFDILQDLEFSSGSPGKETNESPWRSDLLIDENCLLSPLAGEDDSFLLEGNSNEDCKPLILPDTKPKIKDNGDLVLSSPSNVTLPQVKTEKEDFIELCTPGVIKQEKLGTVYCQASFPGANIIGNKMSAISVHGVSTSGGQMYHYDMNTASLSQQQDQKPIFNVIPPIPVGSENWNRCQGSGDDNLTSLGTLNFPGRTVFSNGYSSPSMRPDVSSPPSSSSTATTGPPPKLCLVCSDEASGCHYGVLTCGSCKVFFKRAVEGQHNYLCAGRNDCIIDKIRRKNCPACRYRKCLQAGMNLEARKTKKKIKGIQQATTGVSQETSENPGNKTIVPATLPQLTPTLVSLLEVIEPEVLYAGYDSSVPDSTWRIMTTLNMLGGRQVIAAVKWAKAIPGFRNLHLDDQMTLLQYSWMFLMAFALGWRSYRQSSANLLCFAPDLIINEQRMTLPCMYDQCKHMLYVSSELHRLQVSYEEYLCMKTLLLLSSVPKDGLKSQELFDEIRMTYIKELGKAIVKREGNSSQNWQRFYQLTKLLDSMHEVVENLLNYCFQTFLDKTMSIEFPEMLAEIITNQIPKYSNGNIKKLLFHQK
Chain of Cytochrome P450 2C9 (Homo sapiens) (P11712 whole entry, looked up): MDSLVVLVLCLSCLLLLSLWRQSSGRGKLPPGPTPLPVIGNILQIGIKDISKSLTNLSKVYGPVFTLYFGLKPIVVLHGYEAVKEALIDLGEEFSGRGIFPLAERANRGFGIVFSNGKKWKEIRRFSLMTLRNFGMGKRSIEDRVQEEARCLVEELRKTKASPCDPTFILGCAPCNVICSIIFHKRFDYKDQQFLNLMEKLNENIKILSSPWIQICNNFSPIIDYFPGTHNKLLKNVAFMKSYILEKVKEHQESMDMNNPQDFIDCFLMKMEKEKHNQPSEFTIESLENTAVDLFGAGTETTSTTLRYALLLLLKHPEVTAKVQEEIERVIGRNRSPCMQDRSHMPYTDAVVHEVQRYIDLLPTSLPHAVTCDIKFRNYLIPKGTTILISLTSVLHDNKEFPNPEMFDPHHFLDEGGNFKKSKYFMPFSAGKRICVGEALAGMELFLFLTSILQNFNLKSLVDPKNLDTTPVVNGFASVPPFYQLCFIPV
Chain of 3',5'-cyclic-AMP phosphodiesterase 4B (Homo sapiens) (Q07343 whole entry, looked up): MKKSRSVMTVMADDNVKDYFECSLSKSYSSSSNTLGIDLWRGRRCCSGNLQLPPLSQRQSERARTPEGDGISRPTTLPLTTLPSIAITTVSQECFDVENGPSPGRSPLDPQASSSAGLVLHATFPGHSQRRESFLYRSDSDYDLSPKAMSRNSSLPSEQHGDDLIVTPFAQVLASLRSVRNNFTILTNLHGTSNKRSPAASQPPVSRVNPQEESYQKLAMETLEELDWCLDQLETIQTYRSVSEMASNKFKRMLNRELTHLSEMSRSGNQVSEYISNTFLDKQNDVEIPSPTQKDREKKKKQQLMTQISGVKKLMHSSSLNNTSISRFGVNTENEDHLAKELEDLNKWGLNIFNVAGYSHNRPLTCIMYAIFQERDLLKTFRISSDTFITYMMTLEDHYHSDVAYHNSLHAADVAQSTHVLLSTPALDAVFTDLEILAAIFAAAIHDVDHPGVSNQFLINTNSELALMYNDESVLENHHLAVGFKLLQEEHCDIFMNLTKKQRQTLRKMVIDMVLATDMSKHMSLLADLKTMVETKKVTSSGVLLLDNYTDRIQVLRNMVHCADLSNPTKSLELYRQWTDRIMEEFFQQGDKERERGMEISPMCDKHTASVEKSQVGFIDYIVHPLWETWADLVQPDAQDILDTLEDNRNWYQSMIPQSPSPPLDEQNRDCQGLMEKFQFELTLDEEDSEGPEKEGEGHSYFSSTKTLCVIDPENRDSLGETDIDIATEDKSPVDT
Chain of Cytochrome P450 1A2 (Homo sapiens) (P05177 whole entry, looked up): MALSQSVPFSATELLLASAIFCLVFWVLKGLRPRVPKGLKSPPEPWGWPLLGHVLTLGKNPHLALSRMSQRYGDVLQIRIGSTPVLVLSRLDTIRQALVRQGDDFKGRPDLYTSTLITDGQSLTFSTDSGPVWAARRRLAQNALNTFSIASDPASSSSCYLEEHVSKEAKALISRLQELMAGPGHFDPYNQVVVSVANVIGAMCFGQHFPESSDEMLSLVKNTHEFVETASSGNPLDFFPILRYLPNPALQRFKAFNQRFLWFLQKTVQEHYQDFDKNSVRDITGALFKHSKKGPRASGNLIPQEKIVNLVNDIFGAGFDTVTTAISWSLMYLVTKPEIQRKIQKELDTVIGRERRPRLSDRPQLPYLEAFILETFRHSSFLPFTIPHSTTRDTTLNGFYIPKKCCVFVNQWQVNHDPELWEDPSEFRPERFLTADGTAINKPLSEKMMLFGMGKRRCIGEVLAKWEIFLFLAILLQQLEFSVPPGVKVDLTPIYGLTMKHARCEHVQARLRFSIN
Chain of Cytochrome P450 2D6 (Homo sapiens) (P10635 whole entry, looked up): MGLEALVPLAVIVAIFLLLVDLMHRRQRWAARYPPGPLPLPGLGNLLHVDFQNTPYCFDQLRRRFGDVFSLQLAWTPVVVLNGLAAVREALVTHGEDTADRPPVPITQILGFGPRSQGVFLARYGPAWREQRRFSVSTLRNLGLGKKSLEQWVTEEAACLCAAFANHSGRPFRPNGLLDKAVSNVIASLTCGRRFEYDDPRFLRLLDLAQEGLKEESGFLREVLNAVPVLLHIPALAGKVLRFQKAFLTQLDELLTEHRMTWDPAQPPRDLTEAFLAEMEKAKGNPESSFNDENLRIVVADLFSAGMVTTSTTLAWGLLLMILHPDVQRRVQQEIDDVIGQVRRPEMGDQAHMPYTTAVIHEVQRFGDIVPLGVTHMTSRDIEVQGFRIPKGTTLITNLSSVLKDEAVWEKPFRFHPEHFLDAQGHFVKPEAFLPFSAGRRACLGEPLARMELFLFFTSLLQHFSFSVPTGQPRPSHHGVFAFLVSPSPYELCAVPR
Chain of Guanine nucleotide-binding protein G(i) subunit alpha-1 (Homo sapiens) (P63096 whole entry, looked up): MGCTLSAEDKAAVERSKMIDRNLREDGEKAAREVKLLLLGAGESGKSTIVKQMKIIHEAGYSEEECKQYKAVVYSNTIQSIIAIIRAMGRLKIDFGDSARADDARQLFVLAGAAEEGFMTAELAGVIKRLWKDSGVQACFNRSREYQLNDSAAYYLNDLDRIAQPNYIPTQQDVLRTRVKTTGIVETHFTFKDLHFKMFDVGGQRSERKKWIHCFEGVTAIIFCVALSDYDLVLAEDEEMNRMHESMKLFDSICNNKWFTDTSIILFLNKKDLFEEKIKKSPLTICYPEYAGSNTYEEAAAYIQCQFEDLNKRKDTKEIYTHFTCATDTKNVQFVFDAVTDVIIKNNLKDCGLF
Chain of Alpha-galactosidase A (Homo sapiens) (P06280 whole entry, looked up): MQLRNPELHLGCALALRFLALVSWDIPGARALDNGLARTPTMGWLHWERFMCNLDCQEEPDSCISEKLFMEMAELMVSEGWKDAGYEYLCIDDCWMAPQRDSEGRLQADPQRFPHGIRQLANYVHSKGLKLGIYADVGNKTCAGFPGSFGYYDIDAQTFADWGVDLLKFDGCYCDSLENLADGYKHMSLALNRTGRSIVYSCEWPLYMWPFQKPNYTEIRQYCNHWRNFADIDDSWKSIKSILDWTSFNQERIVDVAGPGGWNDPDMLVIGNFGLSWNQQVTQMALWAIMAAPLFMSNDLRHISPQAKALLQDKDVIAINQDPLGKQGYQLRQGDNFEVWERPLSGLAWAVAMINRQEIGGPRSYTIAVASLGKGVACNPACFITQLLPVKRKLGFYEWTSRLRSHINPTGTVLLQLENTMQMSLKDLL
Chain of Pyruvate kinase (Leishmania mexicana) (Q27686 2-499 E452W): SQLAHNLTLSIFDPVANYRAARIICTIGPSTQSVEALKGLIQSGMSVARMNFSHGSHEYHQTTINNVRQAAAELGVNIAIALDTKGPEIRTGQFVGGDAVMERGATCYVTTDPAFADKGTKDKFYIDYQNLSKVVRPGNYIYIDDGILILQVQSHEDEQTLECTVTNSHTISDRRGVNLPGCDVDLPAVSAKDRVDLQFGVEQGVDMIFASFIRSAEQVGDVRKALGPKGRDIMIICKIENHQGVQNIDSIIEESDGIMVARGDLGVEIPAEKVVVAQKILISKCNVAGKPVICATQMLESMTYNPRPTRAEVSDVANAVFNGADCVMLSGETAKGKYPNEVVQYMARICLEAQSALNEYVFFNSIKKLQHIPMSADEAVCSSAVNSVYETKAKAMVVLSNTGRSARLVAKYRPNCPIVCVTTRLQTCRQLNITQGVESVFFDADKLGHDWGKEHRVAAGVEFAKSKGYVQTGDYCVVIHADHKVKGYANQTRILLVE
Chain of Cytochrome P450 2C19 (Homo sapiens) (P33261 whole entry, looked up): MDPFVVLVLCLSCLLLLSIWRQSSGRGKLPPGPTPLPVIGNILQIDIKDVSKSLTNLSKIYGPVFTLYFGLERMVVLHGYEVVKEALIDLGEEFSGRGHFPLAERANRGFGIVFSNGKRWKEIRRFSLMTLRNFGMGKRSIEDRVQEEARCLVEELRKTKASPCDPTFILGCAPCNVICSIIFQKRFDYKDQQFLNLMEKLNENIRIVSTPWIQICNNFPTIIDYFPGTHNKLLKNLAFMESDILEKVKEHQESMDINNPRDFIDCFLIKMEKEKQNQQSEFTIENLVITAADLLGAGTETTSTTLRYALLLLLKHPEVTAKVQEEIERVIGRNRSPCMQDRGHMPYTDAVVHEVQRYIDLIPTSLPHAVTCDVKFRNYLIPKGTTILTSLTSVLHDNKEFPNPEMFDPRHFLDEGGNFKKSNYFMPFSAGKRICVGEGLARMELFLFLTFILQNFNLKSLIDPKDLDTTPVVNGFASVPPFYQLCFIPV

With `O=C(O)c1cc(=O)c2ccc(Cl)cc2[nH]1` the activity change, negative = inhibition [1] was -5.86% (inactive), the Potency [2] was “inactive” and the activity change, negative = inhibition [3] was 3.07% (inactive). The activity, negative = inhibition [4] was 42.7% (inactive), the Potency [5] was > 46 µM (inactive) and the Potency [6] was > 46 µM (inactive). The Potency [7] was “inactive”, the Potency [8] was “inactive” and the outcome [9] was “inactive”. For the same molecule, the Potency [10] was “inactive”, the Potency [11] was “inactive” and the Potency [12] was “inactive”. The outcome [13] was “inactive”, the Potency [14] was “inactive” and the outcome [15] was “inactive”. For the same molecule, the Potency [16] was “inactive”, the Potency [17] was “inactive” and the outcome [18] was “inactive”. For the same molecule, the outcome [19] was “inactive”, the outcome [20] was “inactive” and the outcome [21] was “inactive”. For the same molecule, the activity change, negative = inhibition ([22]; at 57.5 µM (top of the series)) was 4.77% (inactive) and 6.7% (inactive) and the max response ([22]; measured here: cell count channel max response) was 15.1% and -2.23%.
